Assay results: PubChem BioAssay (NCATS)
Values joined by “and” are separate entries in the source; they are usually repeats but may differ in a detail not shown here. Identical values can stand only once. Inconclusive results are not listed. Some of the results follow. Active and inactive are the calls of the source. Unless noted, the call rests on the fitted dose curve; in most records, active means well fitted curve in the direction sought with a large enough effect; inconclusive means small, poorly fitted or top-dose-only effect, or another doubt; inactive means no such curve, though single readings can be large; an effect the other way counts as inactive or inconclusive.

Tests used:
[1] = qHTS assay for small molecule disruptors of the mitochondrial membrane potential - 5 hr assay (AID 651755; calls by dose curve; further: on the % scale 0 is the no-effect control and ±100 the full control effect; nearly all actives have a fitted effect of over 40% in size)
In short: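 HepG2 cells (2,000/well), attached overnight, exposed to compound 5 hr at 37C, then Mito-MPS dye 30 min. Fluorescence read for monomers (490/535 nm) and aggregates (540/590 nm).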

[2] = molecular target: Tumor necrosis factor (Homo sapiens) (UniProt P01375); test: qHTS assay to identify small molecules that stimulate Tumor Necrosis Factor-alpha (TNF-alpha) secretion (AID 651757; active means well fitted curve in the direction sought with a large enough effect in the signal ratio; the % refers to the signal ratio; further: 0% is about no effect)
In short: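 Secreted TNF-alpha from compound-treated THP-1 cells (17 hrs, 37 C) was quantified with a homogeneous time-resolved fluorescence antibody assay.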

[3] = qHTS assay for environmental chemicals that activate the Aryl hydrocarbon Receptor (AhR) signaling pathway (AID 651777); conditions: 1A2-DRE human hepatoma cells, luciferase, 24 h; active compounds read high; further: % of control where 0% means no effect; nearly all actives have a fitted effect of over 15% in size
In short: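 AhR activation is scored as a rise in luciferase from a stable DRE–CYP1A2 promoter construct in human hepatoma cells. Treatment lasts 24 hr at 37 C; detection uses One-Glo after 30 min at room temperature.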

[4] = molecular target: Peroxisome proliferator-activated receptor alpha (Homo sapiens) (UniProt Q07869); test: qHTS assay for small molecule agonists of the peroxisome proliferator-activated receptor alpha (PPARalpha) signaling pathway (AID 651778); conditions: PathHunter PPARalpha complementation, chemiluminescence, 6 h; active compounds read high; further: % of control where 0% means no effect
In short: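 Enzyme-fragment complementation assay in which ligand-bound PPARalpha translocates and forms an active enzyme that generates chemiluminescence. Cells were plated overnight, exposed to compound for 6 hr at 37 C, and then given detection reagent for 60 min at room temperature.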

[5] = qHTS assay for small molecule agonists of the antioxidant response element (ARE) signaling pathway measured by Nrf2-dependant transcriptional activity (AID 720636; active means well fitted curve in the direction sought with a large enough effect in the repeat runs; an effect the other way counts as inactive or inconclusive;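 further: HepG2 cells with an ARE-driven luciferase reporter; % of control where 0% means no effect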)
In short: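 First, ARE-luc HepG2 cells attached for 6 hr at 37 C in 1% dialyzed FBS medium. Next, compound or DMSO was added and incubated 16 hr. Finally, ONE-Glo reagent was added and luminescence measured after 30 min.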

[6] = qHTS assay for small molecule antagonists of the retinoid-related orphan receptor gamma (ROR-gamma) signaling pathway - cell viability counter screen (AID 720652; active means well fitted curve in the direction sought with a large enough effect in the repeat runs; an effect the other way counts as inactive or inconclusive;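 further: CHO reporter cells with doxycycline-induced ROR-gamma expression; series mostly up to about 92 µM; compound exposure lasted 16 hr before ATP read; on the % scale 0 is the no-effect control and ±100 the full control effect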)
In short: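 Cytotoxicity is quantified via intracellular ATP (CellTiter-Glo luminescence) in doxycycline-induced CHO ROR response element-luciferase reporter cells treated with compound for 16 hr at 37 C, 5% CO2.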

[7] = qHTS assay for small molecule agonists of the antioxidant response element (ARE) signaling pathway measured by Nrf2-dependant transcriptional activity - cell viability counter screen (AID 720653; active means well fitted curve in the direction sought with a large enough effect in the repeat runs; an effect the other way counts as inactive or inconclusive; further: on the % scale 0 is the no-effect control and ±100 the full control effect); conditions: ARE-bla HepG2 viability, CellTiter-Glo ATP luminescence, 16 h; active compounds read low
In short: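 ARE-bla HepG2 cells treated with compounds for 16 h at 37C; this counter screen measures viability as intracellular ATP by CellTiter-Glo luminescence after 30 min at room temperature.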

[8] = qHTS Assay for Identifying Gametocytocidal Compounds (AID 743244); further: potency means the concentration at half of the fitted maximal effect;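 on max response: on the % scale 0 is the no-effect control and ±100 the full control effect; actives lower the fluorescent signal which means gametocytes are killed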; conditions: P. falciparum 3D7 stage III-V gametocytes, alamarBlue, 72 h; max response: active compounds read low
In short: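 Fluorescence at Ex 525/Em 598 nm, recorded 24 h after alamarBlue addition, reports residual metabolic activity of 3D7 gametocytes (stages III–V) following 72 h compound exposure at 37 °C, 5% CO2.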

[9] = qHTS assay for cell viability of HEK293 cells (AID 743288); conditions: ATP luminescence (CellTiter-Glo), 18 h, active compounds read low; further: on the % scale 0 is the no-effect control and ±100 the full control effect; nearly all actives have a fitted effect of over 50% in size
In short: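 Parental HEK293 cells were seeded at 2,000 cells/well, rested at least 5 h at 37 C, then exposed to compounds in DMSO for 18 h at 37 C. Viability was read as ATP-dependent luciferase luminescence after 30 min at room temperature.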

[10] = qHTS assay for cell viability of the p53RE-bla HCT-116 cell line (AID 743292); further: on the % scale 0 is the no-effect control and ±100 the full control effect; nearly all actives have a fitted effect of over 55% in size
In short: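 Quantitative high-throughput format: compounds in DMSO were pinned onto p53RE-bla HCT-116 cells (4,000/well) and incubated 16 h at 37 C. Total intracellular ATP, read by CellTiter-Glo luminescence, reflects viable cell number.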

[11] = qHTS assay to identify small molecules that stimulate interleukin-8 (IL-8) secretion (AID 651758; active means well fitted activation curve with a large enough effect in the signal ratio; the % refers to the signal ratio; further: 0% is about no effect)
In short: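 THP-1 cells (2000/well) exposed to compound 16 h at 37 C; secreted IL-8 then detected by HTRF with cryptate- and XL665-labelled anti-IL-8 antibody pair after 1-3 h at room temperature.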

[12] = molecular target: Nuclear receptor ROR-gamma (Homo sapiens) (UniProt P51449); test: qHTS assay for small molecule antagonists of the retinoid-related orphan receptor gamma (ROR-gamma) signaling pathway (AID 651802);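 further: CHO cells with doxycycline-induced ROR-gamma expression; series mostly up to about 92 µM; on the % scale 0 is the no-effect control and ±100 the full control effect; nearly all actives have a fitted effect of over 60% in size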
In short: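 Antagonism is scored as a fall in luminescence from a RORE-luciferase reporter in CHO cells expressing ROR under a TET-inducible promoter, measured 16hr after doxycycline induction in the presence of compound.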

[13] = molecular target: DNA polymerase kappa (Homo sapiens) (UniProt Q9UBT6); test: qHTS for Inhibitors of Polymerase Kappa: Confirmatory Assay for Cherry-picked Compounds (AID 720501); conditions: purified Pol-kappa, fluorescent strand-displacement substrate; further: potency means the concentration at half of the fitted maximal effect
In short: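 10 nM human Pol-kappa was preincubated with compound 15 min at room temperature, then 50 nM (final) primer/template substrate with TAMRA-labeled reporter strand and BHQ-2-labeled template added. Fluorescence (Ex 525, Em 598 nm) read at 0 and 10 min.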

Sequence of Tumor necrosis factor (Homo sapiens) (P01375 whole entry, looked up): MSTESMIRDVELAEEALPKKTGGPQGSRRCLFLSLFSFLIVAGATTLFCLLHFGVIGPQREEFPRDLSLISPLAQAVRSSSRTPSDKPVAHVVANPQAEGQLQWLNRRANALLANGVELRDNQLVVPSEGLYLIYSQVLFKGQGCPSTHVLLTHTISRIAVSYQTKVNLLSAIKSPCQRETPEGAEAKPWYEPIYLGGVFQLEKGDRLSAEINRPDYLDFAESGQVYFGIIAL
Sequence of Peroxisome proliferator-activated receptor alpha (Homo sapiens) (Q07869 whole entry, looked up, the tested form may be a part): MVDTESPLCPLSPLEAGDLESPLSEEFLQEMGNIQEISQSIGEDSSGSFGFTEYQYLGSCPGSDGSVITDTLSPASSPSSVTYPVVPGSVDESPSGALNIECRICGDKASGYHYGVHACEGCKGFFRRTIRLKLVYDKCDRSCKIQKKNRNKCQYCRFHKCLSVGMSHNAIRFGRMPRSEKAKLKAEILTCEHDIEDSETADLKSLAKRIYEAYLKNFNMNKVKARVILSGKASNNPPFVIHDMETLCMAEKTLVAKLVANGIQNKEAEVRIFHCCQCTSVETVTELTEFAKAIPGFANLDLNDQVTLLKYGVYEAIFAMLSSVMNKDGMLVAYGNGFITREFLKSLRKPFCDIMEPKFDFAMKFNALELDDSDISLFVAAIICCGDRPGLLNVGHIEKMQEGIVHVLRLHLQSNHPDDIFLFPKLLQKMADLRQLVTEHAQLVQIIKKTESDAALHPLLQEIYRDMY
Sequence of Nuclear receptor ROR-gamma (Homo sapiens) (P51449 whole entry, looked up): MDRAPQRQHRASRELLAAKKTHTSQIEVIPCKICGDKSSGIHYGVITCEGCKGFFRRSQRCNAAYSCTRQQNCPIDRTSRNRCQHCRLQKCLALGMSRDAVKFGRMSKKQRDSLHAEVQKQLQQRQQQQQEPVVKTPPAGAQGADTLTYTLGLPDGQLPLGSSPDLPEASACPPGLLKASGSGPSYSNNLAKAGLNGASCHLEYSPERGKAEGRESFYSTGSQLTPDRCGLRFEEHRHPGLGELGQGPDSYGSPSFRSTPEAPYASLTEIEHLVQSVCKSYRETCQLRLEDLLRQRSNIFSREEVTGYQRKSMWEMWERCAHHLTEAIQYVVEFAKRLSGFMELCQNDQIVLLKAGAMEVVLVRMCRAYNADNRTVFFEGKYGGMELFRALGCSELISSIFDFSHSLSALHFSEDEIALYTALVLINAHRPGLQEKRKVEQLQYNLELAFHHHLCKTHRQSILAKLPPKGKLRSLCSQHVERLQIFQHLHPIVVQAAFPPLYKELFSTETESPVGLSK
Sequence of DNA polymerase kappa (Homo sapiens) (Q9UBT6 whole entry, looked up): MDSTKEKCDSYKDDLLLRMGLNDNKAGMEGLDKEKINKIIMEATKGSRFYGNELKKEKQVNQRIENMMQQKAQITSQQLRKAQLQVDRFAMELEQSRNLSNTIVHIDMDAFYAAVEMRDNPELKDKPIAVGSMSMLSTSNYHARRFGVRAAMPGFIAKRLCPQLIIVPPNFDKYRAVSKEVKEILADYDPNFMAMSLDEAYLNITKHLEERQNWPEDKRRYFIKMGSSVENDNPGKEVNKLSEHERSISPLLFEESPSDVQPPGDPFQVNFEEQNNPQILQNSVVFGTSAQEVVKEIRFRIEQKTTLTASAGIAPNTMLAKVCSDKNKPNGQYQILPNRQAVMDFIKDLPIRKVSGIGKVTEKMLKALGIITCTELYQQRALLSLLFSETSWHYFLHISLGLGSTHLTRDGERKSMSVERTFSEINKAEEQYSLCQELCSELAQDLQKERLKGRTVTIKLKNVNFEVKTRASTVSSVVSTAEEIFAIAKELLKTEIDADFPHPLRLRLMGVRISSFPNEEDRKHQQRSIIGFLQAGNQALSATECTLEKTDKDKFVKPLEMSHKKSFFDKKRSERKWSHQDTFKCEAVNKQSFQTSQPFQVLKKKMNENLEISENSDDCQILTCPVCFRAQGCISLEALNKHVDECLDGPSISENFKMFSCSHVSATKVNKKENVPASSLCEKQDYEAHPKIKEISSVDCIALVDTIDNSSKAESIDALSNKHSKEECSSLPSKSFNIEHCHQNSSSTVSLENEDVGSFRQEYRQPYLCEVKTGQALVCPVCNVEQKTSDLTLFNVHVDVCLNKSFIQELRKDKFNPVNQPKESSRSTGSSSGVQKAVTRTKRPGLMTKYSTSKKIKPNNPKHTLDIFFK

SMILES | Potency [1] | outcome [2] | activation [3] | max response [4] | outcome [5] | outcome [6] | max response [7] | max response [8] | max response [9] | outcome [10] | outcome [11] | outcome [12] | Potency [8] | Potency [13]
CC1CC(OC(=O)c2ccccc2O)CC(C)(C)C1 (stereo not drawn) | inactive | inactive | 2.34% (inactive) | -1.84% (inactive) | inactive | inactive | 0.684% (inactive) | -1.2% (inactive) | -5.44% (inactive) | inactive |  |  |  | 
Cc1cc(C)nc(NS(=O)(=O)c2ccc(N)cc2)n1 |  | inactive | -1.73% (inactive) and 0.131% (inactive) | -5.72% (inactive) and -2.38% (inactive) | inactive | inactive | -4.69% (inactive) and 1.65% (inactive) | -2.99% (inactive) | 2.28% (inactive) and -2.43% (inactive) | inactive |  |  |  | 
CC(=O)OCC(COC(C)=O)OC(C)=O |  | inactive | 1.18% (inactive) and -0.878% (inactive) | 0.869% (inactive) and -1.48% (inactive) | inactive | inactive | -0.23% (inactive) and 1.03% (inactive) | 41.8% (inactive) | 2.21% (inactive) and 6.16% (inactive) | inactive | inactive | inactive |  | 
COC(=O)c1ccc(O)cc1 |  |  | 7.25% (inactive) | -1.49% (inactive) |  |  | -3.37% (inactive) |  | 1.25% (inactive) | inactive |  |  |  | 
Nc1c2c(nc3c1CCC3)CCCC2 |  |  |  |  |  |  |  |  |  |  |  |  | 11.2 µM (active) | 
CC(=O)Nc1cccc(O)c1 |  | inactive | 2.7% (inactive) | -0.0766% (inactive) | inactive | inactive | 3.22% (inactive) | 5.77% (inactive) | -4.32% (inactive) | inactive |  |  |  | 
C=CCNC(N)=S |  | inactive | 0.627% (inactive) | -1.33% (inactive) | inactive | inactive | 0.701% (inactive) | 5.17% (inactive) | -7.7% (inactive) | inactive | inactive |  |  | 
CC(C)=CCC/C(C)=C/CO |  |  | -0.426% (inactive) | -2.93% (inactive) | inactive |  | 4.56% (inactive) | 19.8% (inactive) | 0.933% (inactive) | inactive |  |  |  | 
Cc1c(N(C)C)c(=O)n(-c2ccccc2)n1C | inactive | inactive | -1.03% (inactive) and 1.07% (inactive) | -3.72% (inactive) and 2.35% (inactive) | inactive | inactive | -0.437% (inactive) and -7.96% (inactive) | -4.29% (inactive) | 1.77% (inactive) and -15.3% (inactive) | inactive |  | inactive |  | 
CCCCCC(N)=O |  | inactive | -0.0681% (inactive) | -2.19% (inactive) | inactive | inactive | -1.07% (inactive) |  | 7.6% (inactive) | inactive |  | inactive |  | 
CC(=O)Nc1ccc(C(=O)O)cc1 |  | inactive | 0.454% (inactive) | -0.167% (inactive) | inactive | inactive | -5.69% (inactive) | 7.86% (inactive) | -10.3% (inactive) | inactive |  | inactive |  | 
O=C(OOC(=O)c1ccccc1)c1ccccc1 |  |  | 2.82% (inactive) | -3.46% (inactive) | inactive |  | -11.2% (inactive) | -8.14% (inactive) | -11.7% (inactive) | inactive |  |  |  | 
OC[C@@H](O)[C@@H](O)[C@H](O)[C@H](O)CO |  |  | -0.115% (inactive) | -1.72% (inactive) | inactive |  | -1.54% (inactive) | 5.56% (inactive) | -10.6% (inactive) | inactive |  |  |  | 
CCCC(O)C(CC)CO (stereo not drawn) |  | inactive | 0.804% (inactive) | -4.25% (inactive) | inactive | inactive | 0.4% (inactive) | 0.642% (inactive) | -0.929% (inactive) | inactive | inactive | inactive |  | 
Cc1cc(O)cc(C)c1Cl |  |  |  | -0.107% (inactive) | inactive |  | 0.227% (inactive) | -2.6% (inactive) | -9.96% (inactive) | inactive |  |  |  | 
CC[N+](CC)(CC(=O)Nc1c(C)cccc1C)Cc1ccccc1 |  |  | 0.016% (inactive) | 1.81% (inactive) | inactive |  | -0.181% (inactive) | 7.32% (inactive) | -11.2% (inactive) | inactive |  |  |  | 
Cc1cc(=O)[nH]c(=S)[nH]1 |  | inactive | -0.745% (inactive) | -5.54% (inactive) | inactive | inactive | 1.24% (inactive) | 4.75% (inactive) | -3.4% (inactive) | inactive | inactive | inactive |  | 
COc1ccc(-c2cc(=O)c3c(O)cc(O[C@@H]4O[C@H](CO[C@@H]5O[C@@H](C)[C@H](O)[C@@H](O)[C@H]5O)[C@@H](O)[C@H](O)[C@H]4O)cc3o2)cc1O |  |  |  |  |  |  |  |  |  |  |  |  |  | 18.9 µM (active)
Cc1cccc(Nc2ccccc2C(=O)O)c1C |  |  | 2.22% (inactive) |  | inactive |  | -4.01% (inactive) | 4.7% (inactive) | 2.21% (inactive) | inactive |  |  |  | 
